# Source: PubChem BioAssay (National Center for Advancing Translational Sciences (NCATS))
# ClpP mod = qHTS Assay for Activators of ClpP; ATP-dependent Clp protease proteolytic subunit (Bacillus subtilis (strain 168)), P80244; actives 1.9% (n = 340,000); purified B. subtilis ClpP, FRET peptide cleavage, 20 min; Potency, µM (top dose mostly 57.5 µM), for inactives: top-dose activity change, negative = active; active = well fitted falling curve with a large enough effect; inconclusive = small, poorly fitted or top-dose-only effect; inactive = no such curve, though single readings can be large or run the other way; note: potency is the fitted concentration of half-maximal effect; the source files actives as falling curves though it sought activators and does not explain the sign; nearly all actives have a fitted effect of over 65% in size
# Target sequence (P80244 whole entry, looked up): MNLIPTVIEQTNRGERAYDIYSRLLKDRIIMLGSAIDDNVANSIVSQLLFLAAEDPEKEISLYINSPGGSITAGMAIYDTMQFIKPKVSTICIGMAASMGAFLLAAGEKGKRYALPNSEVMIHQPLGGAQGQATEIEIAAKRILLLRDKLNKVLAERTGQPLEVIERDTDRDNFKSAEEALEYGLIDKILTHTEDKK
#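 Buffer: 100 mM Tris/HCl pH8, 100 mM KCl, 0.05% low protease BSA, 2.5% glycerol, 0.01% Tween-20. ClpP 10 microg/mL final; 20 min RT; delta FRET normalized to ADEP and DMSO controls.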
# uPA surface inh = blocks generation of uPA at the cell surface; actives 0.31% (n = 330,000); cell surface uPA generation assay, qHTS; Potency, µM (series often up to 38.3 µM), without a hit: at the top dose activity change, negative = inhibition, most hits filed as inhibitors; AID 540303; active = well fitted inhibition curve with a large enough effect; inconclusive = small, poorly fitted or top-dose-only effect; inactive = no such curve, though single readings can be large or run the other way; tested in mouse RAW 264.7 cells; note: potency is the fitted concentration of half-maximal effect; % is set by controls: 0 for no effect and ±100 for the full control effect; nearly all actives have a fitted effect of over 55% in size
# TCR act = T cell receptor activation | primary human leukocytes, anti-CD3, IL-2 HTRF, 48 h | Potency, µM (top dose mostly 9.22 µM), inactives show at the top dose activation of IL-2 secretion, actives largely listed as activators | 330,000 tested, under 10 active; note: % of control where 0% means no effect
#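 TCR engagement came from a-CD3 beads alone, with compounds added to primary human leukocytes for 48 hr. Secreted IL-2 bridged europium cryptate- and d2-labelled anti-IL-2 antibodies, giving FRET emission at 665nm after 320nm excitation.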
# Sfp PPTase inh = Sfp phosphopantetheinyl transferase inhibition. Potency, µM, inactives show largest response in the series, negative = inhibition, most hits filed as inhibitors. AID 1490. Biochemical Sfp PPTase activity, qHTS. actives 3.5% (n = 310,000);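 note: the enzyme is Sfp with the accession as filed and its product quenches rhodamine fluorescence; potency is the fitted concentration of half-maximal effect; 0% = enzyme reaction without inhibitor and -100% = no enzyme wells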
#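 Buffer: 50 mM Hepes-Na pH 7.6, 10 mM MgCl2, 0.01% Nonidet P-40, 0.01% BSA. Enzyme 15 nM, pre-exposed to compound 15 min; substrates then added and fluorescence change tracked over 30 min.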
# Numbers without * were called inactive; ? = inconclusive; nt = no result given; [ ] = dose if it differs, or a comment. The list is not random: actives were taken first. Their share in the collection is about 4.2%. Unless noted, calls come from the whole dose curve; as a rule, active = well fitted curve in the direction sought with a large enough effect; inconclusive = small, poorly fitted or top-dose-only effect, or another doubt; inactive = no such curve, though single readings can be large; an effect the other way counts as inactive or inconclusive.
SMILES,ClpP mod,uPA surface inh,TCR act,Sfp PPTase inh
CC1(C)CC(=O)C(C(C2=C(O)CC(C)(C)CC2=O)c2ccc(O)c([N+](=O)[O-])c2)=C(O)C1,nt,2%,15%,20µM*
O=C1CCC(c2ccc3c(c2)CCC3)=NN1,0%,5%,9%,11%
Cc1cccn2c(=O)c(C=Nc3ccccc3)c(NCCO)nc12,4%,5%,-18%,-6%
O=C(COc1ccc(S(=O)(=O)N2CCOCC2)cc1)NCC1CCCO1 (stereo not given),-4%,8%,-7%,15%
COc1cccc(-c2ccc(-c3noc(-c4cccs4)n3)c(OC)n2)c1,?,-1%,16%,?
CCOC(=O)c1nn(-c2cccc(C)c2)c2nc(-c3ccccc3)c(C#N)c(=O)n12,32µM*,8%,-1%,10%
O=C(Cn1ncc2c([nH]c3ccccc32)c1=O)Nc1cccc(C(F)(F)F)c1,-4%,nt,nt,nt
CCOc1ccc(N2CC(NC(=O)C(=O)c3c[nH]c4ccccc34)CC2=O)cc1 (stereo not given),-1%,nt,nt,nt
O=C(CSC1=Nc2ccccc2C2=NC(c3ccccc3)C(=O)N12)NC1CCCCC1 (stereo not given),11µM*,-4%,4%,0%
CCN(Cc1ccccc1)C(=O)Nc1ccc2c(c1)N(C)C(=O)c1ccccc1S2,-1%,nt,nt,nt
CCc1nc2c(OCCn3cccc3)cccn2c1N(C)C(=O)c1ccco1,-1%,nt,nt,nt
Cc1n[nH]c(=O)nc1N/N=C/c1ccc(O)c([N+](=O)[O-])c1,-3%,-7%,-4%[46.1 µM],56µM*
CC1(C)CC(=O)C2=C(C1)c1c(ccc3ccccc13)NC2c1ccc(OCC(=O)O)cc1 (stereo not given),4%,19%,nt,-2%
Cc1ccc2cc(C=O)c(N(C)C)nc2c1,?,-6%,-3%[46.1 µM],6%
O=C1NC(=S)N/C1=C\c1ccc(Oc2ccc(C(F)(F)F)cc2[N+](=O)[O-])c(Cl)c1,-1%,1%,2%,7%
CCCN1CCN(C(c2cc3cc(OCC)ccc3[nH]c2=O)c2nnnn2C2CCCCC2)CC1 (stereo not given),28µM*,nt,11%,-5%
O=C(NCc1ccccn1)c1ccc(/C=N/O)nc1,-5%,-1%,-7%,50µM*
CCOC(=O)c1c(NC(=O)C2C3C=CC(C3)C2C(=O)O)sc2c1CCC(CC)C2 (stereo not given),25µM*,-11%,-1%[46.1 µM],8%
CN1C(=O)c2oc3ccccc3c(=O)c2C1c1cccnc1 (stereo not given),nt,-4%,-1%,nt
CCCCCc1cc(=O)oc2c(C(CCN3CCCC(C)C3)c3cc(OC)c(OC)c(OC)c3)c(OC)cc(OC)c12 (stereo not given),?,-9%,-24%,0%
Cn1c(=O)c([N+](=O)[O-])c(NCc2ccc3c(c2)OCO3)c2ccccc21,nt,-6%,-2%,50µM*
O=c1c2cc(N3CCOCC3)ccc2[nH]c(=S)n1Cc1ccco1,0%,nt,-1%,7.9µM*
Cc1cccc(Nc2c(O)nc[nH]c2=O)c1,nt,-1%,-5%,nt
Cc1ccc(C(=O)N/N=C2\SCC(=O)N2c2cc(C)ccc2C)cc1,-1%,-9%,-3%[46.1 µM],71µM*
CNC(=S)N/N=C/c1ccccc1OCC(=O)O,nt,1%,-7%,20µM*
SMILES,ClpP mod,uPA surface inh,TCR act,Sfp PPTase inh
CCN(CC)C(=O)COc1ccc(/C(C)=N/Nc2ncc(Cl)cc2Cl)cc1,-4%,-13%,0%,79µM*
CCC(C)Sc1ccc(-c2nc3ccc(C)cn3c2NCc2ccccc2)cc1OC (stereo not given),4%,5.6µM*,-9%,nt
O=C1c2ccccc2NC(c2ccccc2O)N1O (stereo not given),-3%,-8%,-3%,-4%
CCOC(=O)c1cc(C#N)c(SCC(=O)O)[nH]c1=O,nt,4%,2%,50µM*
COC(=O)CSC1=C(C#N)C(c2ccc(C)o2)CC(=O)N1 (stereo not given),nt,-16%,nt,-12%
Clc1ccc(N=c2ssnc2Cl)cc1,2%,-5%,-4%[46.1 µM],4µM*
Cc1ccc2[nH]c3c(=O)n(Cc4ccncc4)cnc3c2c1,14µM*,5%,-3%,7%
C=CCOc1cccc(C(=O)/C=C2/C(=O)Nc3ccccc32)c1,0%,?,5%,56µM*
Cc1cccnc1NC(=S)Nc1ccc(Br)cc1Cl,-8%,-9%,0%,20µM*
CCn1c(=O)c(C(=O)CN(C)Cc2cccc(OC)c2OC)c(N)n(Cc2ccccc2)c1=O,1%,5%,-8%,63µM*
Cc1ccc(NC(=O)Nn2cnnc2)c(C)c1,-5%,-4%,-11%,5%
CC[n+]1c(/C=C/N(C)c2ccccc2)n(-c2ccccc2)c2ccc(-c3nc4ccccc4s3)cc21,-5%,-12%,-1%,45µM*
CCN(CC)C(=O)c1csc(Nc2ccc(C)cc2)n1,-2%,4%,2%,20µM*
O=C(NCc1ccccc1)c1ccc(-c2ccc(F)cc2)o1,28µM*,nt,-1%,?
COc1cc(-c2nc(-c3ccc(Br)o3)no2)cc(OC)c1OC,-17%,0%,-1%,-7%
Cc1ccc(N/N=C(\C#N)C(N)=S)cc1C,-2%,-20%,4%,56µM*
Cc1ccc(Nc2ccc(C(=O)O)cc2N)cc1,-25%,3%,4%,8%
Cc1ccn2cc(-c3cccc(NC(=O)CCC(=O)O)c3)nc2c1,4%,3.5µM*,3%,4%
CCOC(=O)N1CCN(C(=O)c2ccc3c(SCC(=O)O)c4c(nc3c2)CCCC4)CC1,-8%,9%,-4%[46.1 µM],14%
COc1ccc(Nc2c(C3CC3)nc3nc(C)cc(C)n23)cc1,-5%,nt,nt,nt
COc1ccc(CNS(=O)(=O)c2cc3c(cc2Cl)N(C(C)=O)CCO3)cc1,1%,nt,nt,nt
Cn1c(-c2ccccc2O)cc2ccccc21,16µM*,-2%,-1%[46.1 µM],-5%
N#C/C(=C\c1ccccc1)C(=O)Nc1sc2c(c1C(N)=O)CCC2,0%,nt,nt,nt
Cc1cccc(OCc2n(CC(=O)OC3CC(C)CCC3C(C)C)c3ccccc3[n+]2C)c1 (stereo not given),nt,-17%,9%,25µM*
COc1ccc(C(c2c(O)nc(SC)n(C)c2=O)c2c(O)nc(SC)n(C)c2=O)cc1O,1%,6%,5%[46.1 µM],50µM*
SMILES,ClpP mod,uPA surface inh,TCR act,Sfp PPTase inh
Cc1ccc(N=C2NC(=O)/C(=C/c3cccn3C)S2)cc1C,nt,-4%,1%,14%
COc1ccc(OC)c2sc(N(Cc3cccnc3)C(C)=O)nc12,-1%,nt,nt,nt
CCC(C)NC(=O)c1ccc2c(c1)N(Cc1ccccc1)C(=O)c1ccccc1S2(=O)=O (stereo not given),0%,nt,nt,nt
COc1ccc(CN2CN(S(=O)(=O)c3ccccc3)c3nc4ccccc4nc32)cc1,nt,4%,1%,4%
CN(C)c1nc(SCCOC(=O)Nc2ccccc2)nc(N(C)C)n1,-6%,3%,-2%,?
CC(C)c1ccc(OCc2cc(=O)n3c(-c4ccccc4)csc3n2)cc1,-13%,nt,nt,nt
Cc1ccccc1NC(=S)Nc1ccccn1,-3%,0%,-6%,56µM*
CCOC(=O)COc1ccc2c(c1)C(=O)CC1(CCN(C(C)=O)CC1)O2,28µM*,nt,nt,14%
O=C(CN(C(=O)CCC(=O)Nc1nccs1)c1ccc2c(c1)OCO2)NCc1ccccc1,nt,4%,8%,-11%
CCOC(=O)c1c(NC(=O)c2ccccc2C)sc2c1CCCC2,32µM*,nt,nt,nt
